# miR-122 inh – raises miR-122 sensor activity in Huh7 cells | Huh7 psiCHECK-miR122 Renilla luciferase sensor, 48 h | activation, % at 12.5 µM | 0.14% of 340,000 active;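 active = mean activation of 30% or more, with every replicate also reaching 30%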;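 also: 0% = median of neutral control wells and 100% = median of positive control wells; higher luciferase signal means stronger suppression of miR-122 activity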
# Numbers without * were called inactive. The full list was thinned out, with hits kept by preference.
SMILES,miR-122 inh
C[C@@H]1CN([C@H](C)CO)C(=O)c2cc(C#CCc3ccccc3)cnc2O[C@H]1CN(C)Cc1ccccn1,5.3
COc1ccccc1-c1cnc2c(c1)C(=O)N([C@@H](C)CO)C[C@@H](C)[C@@H](CN(C)Cc1ccc(C(=O)O)cc1)O2,-111.1
C[C@H]1CN([C@@H](C)CO)C(=O)c2cc(/C=C/c3ccccc3)cnc2O[C@H]1CN(C)C(=O)C1CCOCC1,-9.0
CCN(CC)CCNc1nc(-c2ccccc2)nnc1C(F)(F)F,44.1*
CCCN(C)C[C@H]1Oc2ncc(-c3ccccc3OC)cc2C(=O)N([C@@H](C)CO)C[C@@H]1C,3.1
C[C@H](CO)N1C[C@H](C)[C@H](CN(C)CC2CCOCC2)Oc2cc(C#Cc3cccnc3)ccc2S1(=O)=O,3.3
O=C(NNS(=O)(=O)c1ccc(Cl)cc1)c1cccs1,-115.6
COc1cccc(N2CCN(C(=S)Nc3cccc(C)c3)CC2)c1,-120.7
CN1C(=O)c2cc(NC(=O)Cc3ccccc3)ccc2OC[C@@H]2O[C@H](CC(=O)NCc3ccc(Cl)cc3)CC[C@@H]21,-293.3
C[C@@H]1CN([C@@H](C)CO)S(=O)(=O)c2ccc(C#CCC3CCCC3)cc2O[C@H]1CN(C)C(=O)c1ccccn1,-3.7
CCS(=O)(=O)Nc1ccc2c(c1)C(=O)N(C)C[C@@H](OC)[C@@H](C)CN[C@H](C)CO2,-1.0
Cc1sc(NC(=O)c2ccccc2)c(C(c2ccc(Cl)cc2)N2CCN(CCO)CC2)c1C (centres undefined),-94.7
C/C=C/c1cnc2c(c1)C(=O)N([C@@H](C)CO)C[C@H](C)[C@@H](CN(C)C(=O)Cc1cccnc1)O2,-3.4
CC(C)C#Cc1cnc2c(c1)C(=O)N([C@H](C)CO)C[C@H](C)[C@@H](CN(C)C(=O)CC1CC1)O2,-5.5
C[C@@H]1CN([C@@H](C)CO)S(=O)(=O)c2ccc(-c3cccnc3)cc2O[C@H]1CN(C)Cc1ccccn1,2.8
C/C=C/c1ccc2c(c1)O[C@H](CN(C)C(=O)CC1CC1)[C@H](C)CN([C@@H](C)CO)S2(=O)=O,-6.0
COCC#Cc1ccc2c(c1)O[C@@H](CN(C)Cc1cncnc1)[C@H](C)CN([C@H](C)CO)S2(=O)=O,-6.3
C[C@@H]1CN([C@H](C)CO)C(=O)c2cc(C#CC3(O)CCCC3)cnc2O[C@H]1CN(C)S(=O)(=O)c1cccc(F)c1,6.0
CC(=O)N(C)C[C@H]1Oc2cc(C#C[C@H](C)O)ccc2S(=O)(=O)N([C@H](C)CO)C[C@H]1C,4.4
COCC#Cc1ccc2c(c1)O[C@@H](CN(C)C(=O)C1CCOCC1)[C@@H](C)CN([C@@H](C)CO)S2(=O)=O,1.8
Cc1nn(C)cc1NC(=O)C[C@H]1CC[C@@H]2[C@H](COc3ccc(NC(=O)Nc4cccc(Cl)c4)cc3C(=O)N2C)O1,68.9*
O=C(Nc1ccc(S(=O)(=O)NCCc2ccccc2)cc1)c1ccco1,-364.6
C[C@H](NC(=O)C[C@H]1CC[C@@H]2[C@@H](COc3ccc(NS(=O)(=O)c4ccc(Cl)cc4)cc3C(=O)N2C)O1)c1ccccc1,45.0*
COc1ccc(C#Cc2cnc3c(c2)C(=O)N([C@@H](C)CO)C[C@H](C)[C@H](CN(C)CC2CCCC2)O3)cc1,10.8
C[C@H](CO)N1C[C@H](C)[C@H](CN(C)C(=O)Nc2ccccc2)Oc2ncc(C#Cc3ccc(F)cc3)cc2C1=O,-8.1
SMILES,miR-122 inh
COc1ccccc1NC(=O)N(C)C[C@H]1Oc2ncc(C#CCC(C)C)cc2C(=O)N([C@H](C)CO)C[C@@H]1C,5.9
COc1ccccc1-c1ccc2c(c1)O[C@@H](CN(C)S(=O)(=O)c1ccc(C)cc1)[C@@H](C)CN([C@@H](C)CO)S2(=O)=O,-12.8
C[C@@H]1CN([C@H](C)CO)C(=O)c2cc(-c3ccccc3F)cnc2O[C@H]1CN(C)Cc1ccccc1F,-35.7
CO[C@H]1CN(C)C(=O)c2cc(NC(=O)Nc3ccccc3)ccc2OC[C@@H](C)NC[C@H]1C,-0.4
C[C@H](CO)N1C[C@H](C)[C@H](CN(C)C)Oc2ncc(C#CC3CC3)cc2C1=O,0.5
C[C@@H]1CN([C@@H](C)CO)S(=O)(=O)c2ccc(C#C[C@@H](C)O)cc2O[C@H]1CN(C)Cc1cccnc1,7.7
CCNC(=O)C[C@H]1CC[C@@H]2[C@@H](COc3ccc(NC(=O)c4cccc(C(F)(F)F)c4)cc3C(=O)N2C)O1,53.3*
CC(C)NC(=O)N(C)C[C@@H]1Oc2cc(C3=CCCCC3)ccc2S(=O)(=O)N([C@H](C)CO)C[C@H]1C,-4.4
CC(C)C(=O)Nc1ccc2c(c1)C(=O)N(C)[C@H]1CC[C@H](CC(=O)NCc3cccc(F)c3)O[C@H]1CO2,-440.0
C[C@H](CO)N1C[C@H](C)[C@@H](CN(C)S(=O)(=O)c2ccccc2F)Oc2cc(C#Cc3ccccc3)ccc2S1(=O)=O,-34.2
C[C@H](CO)N1C[C@H](C)[C@@H](CN(C)Cc2ccc3c(c2)OCO3)Oc2ncc(Br)cc2C1=O,-2.7
CO[C@H]1CN(C)C(=O)c2cc(NC(=O)Cc3ccccc3)ccc2OC[C@@H](C)N(C)C[C@@H]1C,0.5
C[C@@H]1CN([C@@H](C)CO)C(=O)c2cc(-c3ccc(F)cc3)cnc2O[C@H]1CN(C)Cc1ccc(C(=O)O)cc1,4.8
CCN1CCN(Cc2ccc(NC(=O)c3cc(NC(=O)c4cc5cccc(OC)c5o4)cc(OC)c3)cc2C(F)(F)F)CC1,31.2*
CC(C)CC#Cc1ccc2c(c1)O[C@H](CN(C)C(=O)c1ccccc1)[C@H](C)CN([C@H](C)CO)S2(=O)=O,42.4*
COc1cccc(CNC(=O)C[C@@H]2CC[C@H]3[C@H](COc4ccc(NC(C)=O)cc4C(=O)N3C)O2)c1,36.7*
C[C@@H]1CN([C@@H](C)CO)C(=O)Cc2cc(N(C)C)ccc2O[C@@H]1CN(C)Cc1ccc(C(=O)Nc2ccccc2N)cc1,-141.7
CCOC(=O)C1CCN(C(c2cccnc2)c2c(NC(=O)c3ccco3)sc(C)c2C)CC1 (centres undefined),39.1*
CO[C@@H]1CN(C)C(=O)c2ccc(NC(=O)Nc3cccc(F)c3)cc2OC[C@@H](C)N(C)C[C@@H]1C,0.2
CO[C@H]1CN(C)C(=O)c2cc(NS(=O)(=O)c3ccccc3)ccc2OC[C@@H](C)N(C)C[C@H]1C,-0.7
CCC(=O)N(C)C[C@@H]1Oc2cc(C#C[C@H](C)O)ccc2S(=O)(=O)N([C@H](C)CO)C[C@H]1C,3.9
COc1ccc(-c2cnc3c(c2)C(=O)N([C@H](C)CO)C[C@@H](C)[C@@H](CN(C)C(=O)C2CCOCC2)O3)cc1,-3.2
C[C@@H]1CN([C@H](C)CO)C(=O)c2cc(-c3cccc(C#N)c3)cnc2O[C@H]1CN(C)Cc1ccccc1,-3.0
C[C@H](CO)N1C[C@H](C)[C@H](CN(C)Cc2cncnc2)Oc2ncc(-c3cccc(F)c3)cc2C1=O,-32.1
Cc1cc(C(=O)Nc2ccc3c(c2)C(=O)N(C)[C@@H]2CC[C@@H](CC(=O)N[C@H](C)c4ccccc4)O[C@H]2CO3)no1,33.3*
SMILES,miR-122 inh
C[C@@H]1CN([C@@H](C)CO)S(=O)(=O)c2ccc(-c3cncnc3)cc2O[C@H]1CN(C)C(=O)Cc1ccncc1,2.7
C[C@H](O)C#Cc1ccc2c(c1)O[C@@H](CN(C)C(=O)Cc1ccccn1)[C@@H](C)CN([C@@H](C)CO)S2(=O)=O,-6.5
Cc1cccc(NC(=O)Nc2ccc3c(c2)C(=O)N(C)[C@H]2CC[C@@H](CC(=O)NCc4ccccc4Cl)O[C@H]2CO3)c1,36.7*
COc1ccc(-c2cnc3c(c2)C(=O)N([C@H](C)CO)C[C@@H](C)[C@@H](CN(C)C(=O)Cc2ccccc2)O3)cc1,0.4
C[C@@H]1CN([C@@H](C)CO)S(=O)(=O)c2ccc(C#CCC3CCCC3)cc2O[C@@H]1CN(C)C(=O)CC1CC1,-3.0
COc1ccc(NC(=O)N2CCCCN3[C@H](CO)[C@H](c4ccc(C#CCC(C)C)cc4)[C@H]3C2)cc1,33.7*

# Assay outcomes from PubChem.
